Results from PubChem BioAssay (NCI).
About 79,000 compounds went through this panel and 15% of them were active in at least one assay; those are over-represented in the sample as a whole. Cut-off read from the data, not from the text of the source: active = growth inhibition above about 70%; inactive = the rest.

Legend:
[1] = NCI Yeast Anticancer Drug Screen. Data for the rad50 strain (AID 155);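 note: 0% = growth of vehicle-only cultures of the same strain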; settings: S. cerevisiae rad50 strain growth inhibition; at 50.0 µM; stronger effect = higher value
How it was run: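 Inhibition values express reduced yeast growth in compound-treated cultures relative to vehicle-treated controls.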

[2] = NCI Yeast Anticancer Drug Screen. Data for the mec2-1 strain (AID 157); settings: S. cerevisiae mec2-1 strain, at 50.0 µM, stronger effect = higher value
How it was run: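 Cells of the genetically defined mec2-1 yeast strain are incubated with test compound. Inhibition of growth is calculated against vehicle-treated controls.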

[3] = NCI Yeast Anticancer Drug Screen. Data for the sgs1 mgt1 strain (AID 161);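 note: 0% = growth of cultures given vehicle only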; settings: S. cerevisiae sgs1 mgt1 strain, at 50.0 µM, stronger effect = higher value
How it was run: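 Genetically altered yeast, compound exposure, growth inhibition relative to vehicle.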

[4] = NCI Yeast Anticancer Drug Screen. Data for the cln2 rad14 strain (AID 165);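 note: 0% = growth equal to vehicle treated cultures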; settings: S. cerevisiae cln2 rad14 strain, at 50.0 µM, stronger effect = higher value
How it was run: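 The screen exposed genetically defined yeast (cln2 rad14) to test compounds and scored growth inhibition relative to vehicle-treated controls.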

[5] = NCI Yeast Anticancer Drug Screen. Data for the bub3 strain (AID 167); settings: S. cerevisiae bub3 mutant strain, at 50.0 µM, stronger effect = higher value
How it was run: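 Steps: expose the mutant yeast strain to compound; grow alongside vehicle-treated cultures; measure growth; express inhibition against the vehicle cultures.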

[6] = NCI Yeast Anticancer Drug Screen. Data for the mlh1 rad18 strain (AID 175); settings: S. cerevisiae mlh1 rad18 strain growth inhibition; at 50.0 µM; stronger effect = higher value
How it was run: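 Compound-treated yeast growth, normalised to vehicle controls. Strain bears defined DNA repair mutations.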

Measured: growth inhibition

[Fe+5].[O-][Cl+3]([O-])([O-])O.[O-]c1ccccc1C=NCCN1CC1.[O-]c1ccccc1C=NCCN1CC1
inactive: [1] 1.8% | [2] 16% | [3] 30.1% | [4] 0.3% | [5] 37% | [6] 22.2%

CCC(=O)O[C@H]1CC[C@H]2[C@@H]3CCC4=C/C(=N/NC(=O)c5cccc6c(=O)c7ccccc7[nH]c56)CC[C@]4(C)[C@H]3CC[C@]12C
inactive: [1] 13.7% | [2] 15.5% | [3] -16.4% | [4] -8.75% | [5] -17.2% | [6] -7.95%

Nc1ccc([As](O)O)c(C(=O)O)c1
inactive: [1] -15.1% | [2] -24.1% | [3] -27.9% | [4] -2.35% | [5] -26.3% | [6] -35.6%

CC(C)OC(N)=O
inactive: [1] -2.35% | [2] -24.9% | [3] 29.2% | [4] 13.6% | [5] -21% | [6] -6.85%

[NH-]C(CCC(N)=O)C(=O)O.[NH-]C(CCC(N)=O)C(=O)O.[Zn+2] (stereo not given)
inactive: [1] -23.1% | [2] -22.9% | [3] -27.1% | [4] 13.3% | [5] -26.6% | [6] -38.2%

CCOC(=O)/C(=C\c1cccc(F)c1)[Se]c1ccccc1
inactive: [1] 29.4% | [2] 7.15% | [3] 21.9% | [4] 8.3% | [5] 46.8% | [6] 36.6%

CC(=O)OCCCn1nc(COC(N)=O)c2c1CC(C)CC2=O (stereo not given)
inactive: [1] 1% | [2] -11.3% | [3] -8.25% | [4] -4.35% | [5] -14.8% | [6] 3.65%

O=C(CN1CC1)NCCCCCCCNC(=O)CN1CC1
inactive: [1] -13.4% | [2] 3.5% | [3] 1.6% | [4] 8.15% | [5] -4.15% | [6] 25.4%

CCc1ccccc1C(C(=O)NC1CN2CCC1CC2)c1ccsc1 (stereo not given)
inactive: [1] -10% | [2] -28.8% | [3] -43.3% | [4] -21.2% | [5] 8.05% | [6] -23.1%

C/C(=N\NC(N)=O)C(CN(C)C)C(c1ccccc1)c1c(O)c2ccccc2oc1=O (stereo not given)
inactive: [1] 15.8% | [2] 21.1% | [3] 15.6% | [4] 5% | [5] 9.7% | [6] 8%
